Measured values: PubChem BioAssay AID1159580 (chemical genetic matrix, 2015)
Where “and” joins values, the source holds several entries; their conditions need not be identical. Equal values may be shown once. Screen size: about 5,500 compounds; about 2,000 (36%) were called active. Another 18% or so got no clear call; they are omitted. No stated cut-off is given here; in the data, active means normalized growth mostly below about 0.91 (no sharp cut-off); inconclusive means no clear call, values can overlap the other calls; inactive means mostly above about 0.92. The list shows a part of the results.

Test: chemical genetic growth profiling, strain panel (AID 1159580);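 further: tested at 20 µM; growth read once vehicle control cultures reached saturation at 30 °C; 1 = growth at the plate median or of vehicle wells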
Details: S. cerevisiae deletion strains, growth OD

Measured: normalized growth

CC(=O)[C@H]1CCC2C3CCC4=CC(=O)CC[C@]4(C)C3CC[C@@]21C (some centres not stated)
active: locus YAL021C, strain ccr4, stronger effect = lower value 0.901 | locus YCL029C, strain bik1, stronger effect = lower value 0.735 | locus YDL192W, strain arf1, stronger effect = lower value 0.719 | locus YDR101C, strain arx1, stronger effect = lower value 0.908 | locus YDR137W, strain rgp1, stronger effect = lower value 0.49 | locus YDR162C, strain NBP2, stronger effect = lower value 0.583 | locus YDR195W, strain ref2 1.29 [resistant] | locus YDR318W, strain mcm21, stronger effect = lower value 0.671 | locus YDR388W, stronger effect = lower value 0.854 | locus YDR392W, strain spt3, stronger effect = lower value 0.247 | locus YDR502C, strain sam2, stronger effect = lower value 0.77 | locus YER155C, strain BEM2 (second series), stronger effect = lower value 0.555 | locus YGL086W, strain mad1, stronger effect = lower value 0.743 | locus YGL253W, strain hxk2, stronger effect = lower value 0.879 | locus YGR135W, strain pre9, stronger effect = lower value 0.731 | locus YHR079C, strain IRE1 (second series), stronger effect = lower value 0.85 | locus YHR094C, strain hxt1, stronger effect = lower value 0.907 | locus YHR142W, strain chs7, stronger effect = lower value 0.85 | locus YHR200W, strain rpn10, stronger effect = lower value 0.884 | locus YIR030C, strain dcg1, stronger effect = lower value 0.922 | locus YJL095W, strain BCK1 (second series), stronger effect = lower value 0.869 | locus YJL129C, strain trk1, stronger effect = lower value 0.865
0.777 (active) and 0.981 (inactive): locus YJL095W, strain BCK1, stronger effect = lower value
inactive: locus YAL013W, strain DEP1, stronger effect = lower value 0.963 | locus YAL026C, strain drs2, stronger effect = lower value 0.936 | locus YAL030W, strain snc1, stronger effect = lower value 0.975 | locus YBL061C, strain skt5, stronger effect = lower value 0.968 | locus YBR009C, strain hhf1, stronger effect = lower value 0.909 | locus YBR021W, strain FUR4, stronger effect = lower value 0.93 | locus YBR023C, strain chs3, stronger effect = lower value 0.957 | locus YBR171W, strain sec66, stronger effect = lower value 0.933 | locus YBR229C, strain ROT2, stronger effect = lower value 0.981 | locus YBR231C, strain swc5, stronger effect = lower value 0.951 | locus YBR279W, strain paf1, stronger effect = lower value 0.994 | locus YCL011C, strain gbp2, stronger effect = lower value 0.971 | locus YCL016C, strain dcc1, stronger effect = lower value 0.963 | locus YCL061C, strain MRC1, stronger effect = lower value 0.955 | locus YCL069W, strain vba3, stronger effect = lower value 0.976 | locus YCR088W, strain abp1, stronger effect = lower value 0.99 | locus YDL005C, strain med2, stronger effect = lower value 0.987 | locus YDL035C, strain GPR1, stronger effect = lower value 0.936 | locus YDL040C, strain nat1, stronger effect = lower value 0.981 | locus YDL074C, strain BRE1, stronger effect = lower value 0.862 | locus YDL101C, strain DUN1, stronger effect = lower value 0.977 | locus YDL134C, strain PPH21, stronger effect = lower value 0.962 | locus YDL185W, strain tfp1, stronger effect = lower value 0.923 | locus YDR001C, strain nth1, stronger effect = lower value 0.98 | locus YDR069C, strain doa4, stronger effect = lower value 0.963 | locus YDR150W, strain NUM1, stronger effect = lower value 0.983 | locus YDR159W, strain sac3, stronger effect = lower value 0.879 | locus YDR297W, strain sur2, stronger effect = lower value 0.972 | locus YDR334W, strain swr1, stronger effect = lower value 0.985 | locus YDR335W, strain msn5, stronger effect = lower value 0.948 | locus YEL003W, strain gim4, stronger effect = lower value 0.931 | locus YEL037C, strain rad23, stronger effect = lower value 0.974 | locus YEL061C, strain CIN8 (second series), stronger effect = lower value 0.972 | locus YEL061C, strain CIN8, stronger effect = lower value 0.971 | locus YER015W, strain faa2, stronger effect = lower value 0.969 | locus YER016W, strain bim1, stronger effect = lower value 0.953 | locus YER110C, stronger effect = lower value 0.916 | locus YER111C, strain swi4, stronger effect = lower value 0.954 | locus YER155C, strain BEM2, stronger effect = lower value 0.991 | locus YER167W, strain BCK2, stronger effect = lower value 0.93 | locus YFR010W, strain ubp6, stronger effect = lower value 0.994 | locus YGL078C, strain dbp3, stronger effect = lower value 0.961 | locus YGL167C, strain pmr1, stronger effect = lower value 0.94 | locus YGL173C, strain kem1, stronger effect = lower value 0.91 | locus YGL227W, strain vid30, stronger effect = lower value 0.999 | locus YGL240W, strain doc1, stronger effect = lower value 0.906 | locus YGL248W, strain PDE1, stronger effect = lower value 0.968 | locus YGR078C, strain PAC10, stronger effect = lower value 0.898 | locus YGR229C, strain SMI1, stronger effect = lower value 1.02 | locus YGR252W, strain gcn5, stronger effect = lower value 0.924 | locus YHR013C, strain ard1, stronger effect = lower value 1.06 | locus YHR027C, strain rpn1, stronger effect = lower value 0.97 | locus YHR030C, strain SLT2, stronger effect = lower value 0.925 and 0.973 | locus YHR079C, strain IRE1, stronger effect = lower value 0.984 | locus YHR129C, strain ARP1, stronger effect = lower value 0.973 | locus YIL066C, strain RNR3, stronger effect = lower value 0.902 | locus YIL073C, strain SPO22, stronger effect = lower value 0.893 | locus YIL125W, strain kgd1, stronger effect = lower value 0.958 | locus YJL092W, strain hpr5, stronger effect = lower value 0.969 | locus YJL115W, strain asf1, stronger effect = lower value 0.98 | locus YJL134W, strain LCB3, stronger effect = lower value 0.98 | locus YJL154C, strain vps35, stronger effect = lower value 0.986 | locus YJL164C, strain tpk1, stronger effect = lower value 0.929 | locus YJL166W, strain qcr8, stronger effect = lower value 0.916 | locus YJL168C, strain set2, stronger effect = lower value 0.934 | locus YJL187C, strain SWE1 (second series), stronger effect = lower value 0.96 | locus YJL187C, strain SWE1, stronger effect = lower value 0.969 | locus YJR043C, strain POL32, stronger effect = lower value 0.986 | locus YJR066W, strain TOR1, stronger effect = lower value 0.93
